For 36 compounds, Inhibition results are on record in ChEMBL document CHEMBL4513149, “CO-ADD screening of MMV (CH) - MMV compounds” (2021).

Measured potencies and affinities stand elsewhere.

As a reminder, the Inhibition is the relative decrease from the control value, in per cent.

For one assay, the system named is Klebsiella pneumoniae. The settings on record: Concentration 20 uM; ASSAY_TEST Inhibition of Bacterial Growth; detection method Absorption (OD600); MEDIA CAMHB; plate type 384well; NBS; CORNING #3640; time 18 hr.
As to `Cc1ccc(S(=O)(=O)N2CCN(C(=O)c3cc(-c4ccccc4)n[nH]3)CC2)cc1`, the Inhibition is reported as -15.32%.
The same measure, in the same setting: to `Nc1nccc2ccc(-c3ccc4nccn4c3)cc12` belongs 18.72%.
Regarding `Cc1ccc(S(=O)(=O)Nc2ccc(CN3CCN(C(=O)c4cccc(C#N)c4)CC3)cc2)cc1`, the Inhibition is on record as 10.93%.
Still for that read-out and setting: the same measure for `CN1CCN(S(=O)(=O)c2ccc(-c3ccc4c(Nc5ncc(Cl)cn5)ccnc4c3)cc2)CC1`: 7.93%.
The same measure, in the same setting: the same measure for `COc1ccc(N(CCc2cccc(C)n2)C(=O)C2CCCCC2)cc1`: 6.26%; for `Cl.Cn1ccnc1CNCCS(=O)(=O)c1cccc(Nc2ccc(-c3cccc(F)c3)cn2)c1`: 13.22%; for `CC1CCCN(C(=O)C(C)Nc2cc(Cl)ccc2N2CCOCC2)C1` (configuration not stated): 10.27%.
In the case of `CCC(NC(=O)c1ccccc1NC(=O)c1ccc(C)cc1)C(=O)OC` (configuration not stated), the Inhibition came out at 8.73%.
Same read-out and setting: the same measure for `CCc1ccc(S(=O)(=O)Nc2cc(CN3CCN(CCC(C)C)CC3)ccc2C)cc1`: 18.36%; for `FC(F)(F)c1cccc(-c2nc3c(NCc4ccncc4)nccc3[nH]2)c1`: 6.33%.
For `COC(=O)c1cccc2oc(-c3cccc(OC)c3NC(=O)c3cc(-c4ccccc4)on3)nc12`, the Inhibition stood at 13.16%.
Still for that read-out and setting: to `N#Cc1nc(-c2ccccc2)oc1S(=O)(=O)c1ccc(Cl)cc1` belongs -0.86%; to `CC(C)(C)OC(=O)N1CCN(c2nccc(-c3ccc(-c4ccc(Cl)cc4)s3)n2)CC1`, 5%.
`O=C(c1cc2ccccc2o1)N1CCN(Cc2ccc3c(c2)OCO3)CC1`: the Inhibition is recorded as 9.23%.
`Clc1cccc(CO[C@H]2CCc3ccccc3[C@@H]2n2ccnn2)c1`: the Inhibition is 8.29%.
Turning to `COc1cc2ncnc(NC3CCN(Cc4ccccc4)CC3)c2cc1OC`, the Inhibition is 10.11%.
Regarding `CC(C)(C)OC(=O)N1CCN(c2cc(-c3ccc(Oc4ccccc4)cc3)n[nH]2)CC1`, the Inhibition came to 20.96%.
The same measure, in the same setting: the same measure for `CCOc1ccc2cc(-c3nn(CC4CCN(C)CC4)c4ncnc(N)c34)ccc2c1.Cl`: 14.21%; for `COc1cc(Br)cc2cc(C(=O)Nc3cccc(C(F)(F)F)c3)c(=O)oc12`: 7.93%.
Same read-out and setting: to `Nc1ncnc2c1c(Cc1cccc3ccccc13)nn2CC1CCNCC1` belongs -3.02%; to `Cl.NCCCC(N)(C(=O)O)C(F)F.O` (configuration not stated) [EFLORNITHINE HYDROCHLORIDE], 11.19%.
The same measure, in the same setting: to `Nc1ncc(Br)cc1-c1nc2cc(Cl)cnc2[nH]1` belongs 20.39%.
As for `FC(F)(F)c1ccc(N(c2cccnc2)C2CCN(c3ccc(C(F)(F)F)cn3)CC2)cc1`, the Inhibition is given as 14.96%.
Take `Cc1ccc(C(=O)Nc2ccc(S(=O)(=O)O)c3cc(S(=O)(=O)O)cc(S(=O)(=O)O)c23)cc1NC(=O)c1cccc(NC(=O)Nc2cccc(C(=O)Nc3cc(C(=O)Nc4ccc(S(=O)(=O)O)c5cc(S(=O)(=O)O)cc(S(=O)(=O)O)c45)ccc3C)c2)c1` [SURAMIN]: the Inhibition was found to be 17.11%.
Regarding `CCN(CC)S(=O)(=O)c1ccc(Cl)c(C(=O)Nc2ccc3nc(C)sc3c2)c1`, the Inhibition is recorded as 4.43%.
As to `CC1(C)Cc2c(c(N3CCOCC3)nc3snc(Br)c23)CO1`, the Inhibition came to 3.58%.
Same read-out and setting: to `CCc1nc2ccccc2n1CC(O)COc1cc(C)ccc1Cl` (configuration not stated) belongs 3.05%.
Same read-out and setting: to `COc1ccc(Nc2ccccc2NC(=O)c2ccc(O)nc2)cc1` belongs -2.41%; to `CCc1cc(=O)n(C)c(SC(C)C(=O)Nc2ccc(F)cc2)n1` (configuration not stated), 3.6%.
With `COc1ccc(C2(C(=O)Nc3ccc(Br)cc3)CCCC2)cc1`, the Inhibition was 17.05%.
The same measure, in the same setting: to `CC1CS(=O)(=O)CCN1/N=C/c1ccc([N+](=O)[O-])o1` (configuration not stated) [NIFURTIMOX] belongs 15.43%; to `Cc1cc(C)n2nc(C(=O)Nc3cc(C(F)(F)F)ccc3N3CCOCC3)nc2n1`, 15.61%; to `Cc1cc(Cl)ccc1NC(=O)CCc1ccc(S(=O)(=O)NCC(C)C)cc1`, 8.81%.
For `O=C(Nc1ccccc1-c1nc2c(C(=O)O)cccc2o1)c1ccccc1`, the Inhibition is reported as 1.94%.
As for `CCc1ccccc1-n1c(C)cn2c3c(=O)n(C(C(=O)OC)C(C)C)c(=O)n(C)c3nc12` (configuration not stated), the Inhibition is recorded as 8.42%.
Regarding `COc1ccc(Cl)cc1NC(=O)CN(C)C(=O)c1cnn(-c2ccccc2)n1`, the Inhibition is on record as 9.17%.

A further assay concerns Candida albicans. To be noted: 20 µM.
Consider `Cc1ccc(S(=O)(=O)N2CCN(C(=O)c3cc(-c4ccccc4)n[nH]3)CC2)cc1`, for which the Inhibition worked out at 6.95%.
Regarding `Nc1nccc2ccc(-c3ccc4nccn4c3)cc12`, the Inhibition stood at 2.07%.
Consider `Cc1ccc(S(=O)(=O)Nc2ccc(CN3CCN(C(=O)c4cccc(C#N)c4)CC3)cc2)cc1`, for which the Inhibition is -0.01%.
Consider `CN1CCN(S(=O)(=O)c2ccc(-c3ccc4c(Nc5ncc(Cl)cn5)ccnc4c3)cc2)CC1`, for which the Inhibition came out at 4.17%.
In the case of `COc1ccc(N(CCc2cccc(C)n2)C(=O)C2CCCCC2)cc1`, the Inhibition was -0.29%.
Still for that read-out and setting: to `Cl.Cn1ccnc1CNCCS(=O)(=O)c1cccc(Nc2ccc(-c3cccc(F)c3)cn2)c1` belongs 4.46%; to `CC1CCCN(C(=O)C(C)Nc2cc(Cl)ccc2N2CCOCC2)C1` (configuration not stated), 5.64%; to `CCC(NC(=O)c1ccccc1NC(=O)c1ccc(C)cc1)C(=O)OC` (configuration not stated), 4.2%.
Still for that read-out and setting: to `CCc1ccc(S(=O)(=O)Nc2cc(CN3CCN(CCC(C)C)CC3)ccc2C)cc1` belongs 4.16%; to `FC(F)(F)c1cccc(-c2nc3c(NCc4ccncc4)nccc3[nH]2)c1`, 3.63%; to `COC(=O)c1cccc2oc(-c3cccc(OC)c3NC(=O)c3cc(-c4ccccc4)on3)nc12`, 8.19%.
The same measure, in the same setting: the same measure for `N#Cc1nc(-c2ccccc2)oc1S(=O)(=O)c1ccc(Cl)cc1`: 3.69%; for `CC(C)(C)OC(=O)N1CCN(c2nccc(-c3ccc(-c4ccc(Cl)cc4)s3)n2)CC1`: 3.84%; for `O=C(c1cc2ccccc2o1)N1CCN(Cc2ccc3c(c2)OCO3)CC1`: -0.54%.
Turning to `Clc1cccc(CO[C@H]2CCc3ccccc3[C@@H]2n2ccnn2)c1`, the Inhibition stood at 10.9%.
The same measure, in the same setting: to `COc1cc2ncnc(NC3CCN(Cc4ccccc4)CC3)c2cc1OC` belongs 2.88%; to `CC(C)(C)OC(=O)N1CCN(c2cc(-c3ccc(Oc4ccccc4)cc3)n[nH]2)CC1`, 5.58%; to `CCOc1ccc2cc(-c3nn(CC4CCN(C)CC4)c4ncnc(N)c34)ccc2c1.Cl`, 4.38%.
For the compound `COc1cc(Br)cc2cc(C(=O)Nc3cccc(C(F)(F)F)c3)c(=O)oc12`, the Inhibition stood at 3.09%.
Same read-out and setting: to `Nc1ncnc2c1c(Cc1cccc3ccccc13)nn2CC1CCNCC1` belongs 2.11%.
As to `Cl.NCCCC(N)(C(=O)O)C(F)F.O` (configuration not stated) [EFLORNITHINE HYDROCHLORIDE], the Inhibition was determined as 2.7%.
Same read-out and setting: to `Nc1ncc(Br)cc1-c1nc2cc(Cl)cnc2[nH]1` belongs 9.81%.
In the case of `FC(F)(F)c1ccc(N(c2cccnc2)C2CCN(c3ccc(C(F)(F)F)cn3)CC2)cc1`, the Inhibition was 2.59%.
Still for that read-out and setting: the same measure for `Cc1ccc(C(=O)Nc2ccc(S(=O)(=O)O)c3cc(S(=O)(=O)O)cc(S(=O)(=O)O)c23)cc1NC(=O)c1cccc(NC(=O)Nc2cccc(C(=O)Nc3cc(C(=O)Nc4ccc(S(=O)(=O)O)c5cc(S(=O)(=O)O)cc(S(=O)(=O)O)c45)ccc3C)c2)c1` [SURAMIN]: 39.2%.
Regarding `CCN(CC)S(=O)(=O)c1ccc(Cl)c(C(=O)Nc2ccc3nc(C)sc3c2)c1`, the Inhibition is 3.67%.
For `CC1(C)Cc2c(c(N3CCOCC3)nc3snc(Br)c23)CO1`, the Inhibition stood at 13.1%.
Take `CCc1nc2ccccc2n1CC(O)COc1cc(C)ccc1Cl` (configuration not stated): the Inhibition came to 1.23%.
On the same count and under the same terms, to `COc1ccc(Nc2ccccc2NC(=O)c2ccc(O)nc2)cc1` belongs 1.42%; to `CCc1cc(=O)n(C)c(SC(C)C(=O)Nc2ccc(F)cc2)n1` (configuration not stated), 0.76%.
Same read-out and setting: to `COc1ccc(C2(C(=O)Nc3ccc(Br)cc3)CCCC2)cc1` belongs 4.64%.
On the same count and under the same terms, to `CC1CS(=O)(=O)CCN1/N=C/c1ccc([N+](=O)[O-])o1` (configuration not stated) [NIFURTIMOX] belongs 4.12%; to `Cc1cc(C)n2nc(C(=O)Nc3cc(C(F)(F)F)ccc3N3CCOCC3)nc2n1`, 5.28%.
Regarding `Cc1cc(Cl)ccc1NC(=O)CCc1ccc(S(=O)(=O)NCC(C)C)cc1`, the Inhibition came to 1.81%.
Still for that read-out and setting: to `O=C(Nc1ccccc1-c1nc2c(C(=O)O)cccc2o1)c1ccccc1` belongs 5.59%.
Still for that read-out and setting: to `CCc1ccccc1-n1c(C)cn2c3c(=O)n(C(C(=O)OC)C(C)C)c(=O)n(C)c3nc12` (configuration not stated) belongs 0.33%.
Still for that read-out and setting: to `COc1ccc(Cl)cc1NC(=O)CN(C)C(=O)c1cnn(-c2ccccc2)n1` belongs 6.95%.
